# Assay outcomes from PubChem BioAssay.
# KCNQ2 block: inhibitors of rat KCNQ2 potassium channel; B-score at 10 µM; 1.1% of 310,000 active; O88943; CHO-K1 KCNQ2, FluxOR thallium flux, 20 min; stronger effect = lower value;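 active = fluorescence ratio B-score at most minus 3 library SDs, with starting brightness B-score within 2 library SDs, cut at about -5.5 in these data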
# KCNQ2 pot: KCNQ2 (rat) channel potentiation; O88943; CHO-K1 KCNQ2, FluxOR thallium flux fluorescence; stronger effect = higher value; B-score at 10 µM; 0.54% of 310,000 active;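 active = fluorescence ratio B-score at least 3 SD of library B-scores, with initial fluorescence B-score within 3 of them, cut at about 5.3 in these data; same plate scores as AID 2156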;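 also: B-score of peak minus minimum over baseline fluorescence ratio after K+ and Tl+ stimulus; positive B-score means potentiation of KCNQ2 with more thallium influx and brighter signal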
# KCNQ2 inh conf: rat KCNQ2 channel inhibition, confirmatory screen. 57% of 1,000 active. activity change, negative = inhibition, % at 10 µM. KCNQ2-expressing cells, thallium flux; stronger effect = lower value. shares compounds with KCNQ2 block. AID 493025;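 also: 0% = vehicle wells and values are ratio percent relative to vehicle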
# KCNQ1 spec: human KCNQ1 activity in KCNQ2 inhibitor specificity screen; KCNQ1-expressing cells, FluxOR thallium flux fluorescence; stronger effect = lower value; 15% of 1,000 active; shares compounds with KCNQ2 block; activity change, negative = inhibition, % at 10 µM;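 active = activity change at least 3 SD of negative controls below their mean in both duplicate wells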;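 also: CHO cells stably transfected with KCNQ1 and depolarized by potassium stimulus; peak minus minimum fluorescence over baseline after thallium addition; 0% = vehicle negative control and -100% = blank without thallium stimulus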
# Target sequence (P51787 whole entry, looked up): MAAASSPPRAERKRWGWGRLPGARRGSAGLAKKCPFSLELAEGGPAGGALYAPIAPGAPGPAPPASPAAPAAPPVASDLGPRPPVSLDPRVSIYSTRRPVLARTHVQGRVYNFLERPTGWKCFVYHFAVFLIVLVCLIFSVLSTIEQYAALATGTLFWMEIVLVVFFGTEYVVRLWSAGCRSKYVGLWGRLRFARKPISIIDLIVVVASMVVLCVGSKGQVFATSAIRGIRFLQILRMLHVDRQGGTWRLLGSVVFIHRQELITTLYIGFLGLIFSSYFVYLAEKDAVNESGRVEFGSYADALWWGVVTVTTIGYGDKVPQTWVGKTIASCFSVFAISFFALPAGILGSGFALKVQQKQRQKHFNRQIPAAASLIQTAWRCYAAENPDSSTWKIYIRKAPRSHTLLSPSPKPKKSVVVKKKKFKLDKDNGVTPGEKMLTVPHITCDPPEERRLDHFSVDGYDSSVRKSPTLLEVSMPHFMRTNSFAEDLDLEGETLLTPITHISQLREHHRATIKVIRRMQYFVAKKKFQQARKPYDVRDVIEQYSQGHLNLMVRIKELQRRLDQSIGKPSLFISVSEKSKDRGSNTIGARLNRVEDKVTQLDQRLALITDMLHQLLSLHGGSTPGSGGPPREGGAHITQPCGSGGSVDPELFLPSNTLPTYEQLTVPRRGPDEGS
# CHO Tl ctr: counter-screen for KCNQ2 inhibitors: effect in parental CHO cells | activity change, % at 10 µM | AID 493029 | thallium flux counter-screen; stronger effect = lower value | 14% of 1,000 active | shares compounds with KCNQ2 block;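 also: 0% = vehicle negative controls with stimulus buffer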
# KCNQ2 patch conf: confirmation of rat KCNQ2 potassium channel inhibitors. 49% of 550 active. shares compounds with KCNQ2 block. calls only at 10 µM. KCNQ2-expressing cells, automated patch clamp current. AID 588531
# Active calls of the source: *; i = inactive; x = not tested or not shown; + = active, no number. This is a sample that favours compounds with a hit; in the whole collection about 1.6% have one here. Unless noted, no rule for the calls is given here.
SMILES,KCNQ2 block,KCNQ2 pot,KCNQ2 inh conf,KCNQ1 spec,CHO Tl ctr,others
O=C1NC(Cc2c[nH]c3ccccc23)C(=O)N1Cc1ccccc1 (centres undefined),i,x,x,x,x,
COc1ccccc1CCNS(=O)(=O)CCNC(=O)c1ccccc1,i,0.17,x,x,x,
COc1ccc(N2CC(C(=O)Nc3nnc(SCC(=O)NC(C)(C)C)s3)CC2=O)cc1 (centres undefined),i,x,x,x,x,
O=C(NC(=S)NC1CCS(=O)(=O)C1)c1ccccc1F (centres undefined),i,1.67,x,x,x,
Cc1ccc(S(=O)(=O)Nc2ccc(N=Nc3ccc(O)cc3)cc2)cc1,-8.69*,-8.69,i,i,i,
COc1ccccc1N1CCN(c2nc(C)nc3c2oc2ccccc23)CC1,-6.86*,-6.86,i,i,i,
CC(C)(C)n1nnnc1C(c1ccc(C(F)(F)F)cc1)N(Cc1ccccc1)Cc1ccco1 (centres undefined),-10.9*,-10.9,-57.0%*,-57.5%*,-54.0%*,
COc1ccc(-c2cc(C(=O)N3CC(C)CC(C)C3)c3ccccc3n2)cc1 (centres undefined),-8.7*,-8.7,-35.0%*,i,i,KCNQ2 patch conf=+
COC(=O)c1ccc(NC(=O)C(=O)c2c[nH]c3ccccc23)cc1,i,x,x,x,x,
Cc1onc(-c2ccccc2Cl)c1C(=O)NCCn1c(C)cc2ccccc21,-11.9*,-11.9,-35.5%*,i,i,KCNQ2 patch conf=+
O=C(CSc1nnc(-c2ccncc2)n1-c1ccccc1Cl)Nc1ccc(C(=O)O)cc1,i,0.76,x,x,x,
Cc1ccc(NC(=O)CN(c2ccccc2)S(=O)(=O)N(C)C)cc1C,i,x,x,x,x,
Cc1ccc(NC(=O)C(NC2CCCC2)c2ccccc2)cc1Cl (centres undefined),-6.81*,-6.81,-36.5%*,-39.0%*,-36.0%*,KCNQ2 patch conf=i
CN1CCC(OC(=O)c2ccccc2)CC1,i,0.61,x,x,x,
Fc1cccc(CSc2ccc(-c3ccc4c(c3)OCO4)nn2)c1,i,x,x,x,x,
CCN(Cc1ccccc1)C(c1ccc(C)cc1)c1nnnn1C(C)(C)CC (centres undefined),-8.77*,-8.77,-28.0%*,i,i,KCNQ2 patch conf=i
COc1ccc(Cl)cc1NC(=O)Cc1c(F)cccc1Cl,i,x,x,x,x,
O=C1OC(c2ccccc2)=C/C1=C/N1CCCCC1,i,x,x,x,x,
Cc1onc(-c2ccccc2Cl)c1C(=O)NCC(=O)O,i,0.01,x,x,x,
COc1ccc(N(C)C(=O)c2cc3c(Cl)nc4ccccc4c3s2)cc1,-9.52*,-9.52,-39.0%*,-40.0%*,-37.0%*,KCNQ2 patch conf=+
COc1cccc(OC)c1OCCCOc1c(OC)cccc1OC,i,x,x,x,x,
COc1ccc(-c2nc(CN(C)C(C)c3ccon3)c(C)o2)c(C)c1C (centres undefined),i,x,x,x,x,
Cc1ccc(N=Cc2cc(Cl)cc(Cl)c2O)nc1,i,12.4*,x,x,x,
CCCCNCc1cc(Br)c(OCC(=O)NCc2ccccc2)c(OC)c1,i,x,x,x,x,
CCN(CC)CC(=O)Nc1sc(C)c(C)c1C(=O)c1ccc(C)cc1,-6.61*,-6.61,i,i,i,
SMILES,KCNQ2 block,KCNQ2 pot,KCNQ2 inh conf,KCNQ1 spec,CHO Tl ctr,others
CCN(CC(=O)Nc1ccccc1C(F)(F)F)C(=O)c1cc(-c2ccccc2)nn1-c1ccccc1,-9.32*,-9.32,i,i,i,
CC(Sc1nc2cc([N+](=O)[O-])ccc2n1-c1cccc(C(F)(F)F)c1)C(=O)NC(N)=O (centres undefined),i,0.07,x,x,x,
O=C(NN=C1CCN(Cc2ccccc2)CC1)C(O)c1ccccc1 (centres undefined),i,x,x,x,x,
C/C(=N/NC(=O)c1cccnc1)C1=C(O)CC(C)(C)CC1=O,i,0.01,x,x,x,
C/C(CCC(=O)O)=N/Nc1ccc([N+](=O)[O-])cc1[N+](=O)[O-],i,1.62,x,x,x,
CC(=O)c1ccc(N(C(=O)CNC(=O)c2cccs2)C(C(=O)NCC2CCCO2)c2ccccc2)cc1 (centres undefined),i,0.47,x,x,x,
COc1cc(C(=O)Nc2cc(-c3ccccc3)[nH]n2)cc(OC)c1OC,-6.6*,-6.6,-25.0%*,i,i,KCNQ2 patch conf=i
Cc1ccc2c(c1)C=CC(C)(C)S2=O (centres undefined),i,1.22,x,x,x,
COc1ccc(CN2CCNC(=O)C2CC(=O)N(C)CCCN2CCOCC2)cc1C (centres undefined),i,x,x,x,x,
COc1cc(NC(=O)c2cccs2)c(C(=O)OCC(=O)NCc2ccco2)cc1OC,i,x,x,x,x,
O=C(NNS(=O)(=O)c1ccccc1F)c1cc(-c2ccccc2)n[nH]1,i,0.46,x,x,x,
COc1ccc(Cl)cc1N(CC(=O)N(C)C)S(=O)(=O)c1ccc(C)c([N+](=O)[O-])c1,i,x,x,x,x,
